The list is not random: actives were taken first. Their share in the collection is about 3.5%.
GPR151 activ: activators of human GPR151; PathHunter beta-arrestin GPR151 cells, luminescence; 650,000 compounds, 1% hits; Q8TDV0; AID 1508602; activation, % at 11.2 µM; in the data active means activation above about 4.9%
FBW7 act: human FBW7 E3 ligase activation, primary screen; Q969H0; AlphaScreen FBW7–phospho-cyclin E peptide binding, activator screen; normalized activity (activation), % at 26.1 µM; 650,000 compounds, 0.13% hits; in the data active means normalized activity above about 1.9%;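 further: purified mutant Fbw7 with reduced substrate affinity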
TEAD-YAP inh: TEAD-YAP interaction inhibition. HEK-TIYL cells, TEAD-Gal4/YAP UAS-luciferase luminescence. inhibition, % at 9.12 µM. 640,000 compounds, 1.4% hits; in the data active means inhibition above about 32%
MITF primary: human MITF inhibition, primary screen; O75030; AlphaScreen MITF homodimerization, bead proximity signal; inhibition, % at 2.6 µM; 650,000 compounds, 0.91% hits; in the data active means inhibition above about 50%
Target sequence (O75030 whole entry, looked up): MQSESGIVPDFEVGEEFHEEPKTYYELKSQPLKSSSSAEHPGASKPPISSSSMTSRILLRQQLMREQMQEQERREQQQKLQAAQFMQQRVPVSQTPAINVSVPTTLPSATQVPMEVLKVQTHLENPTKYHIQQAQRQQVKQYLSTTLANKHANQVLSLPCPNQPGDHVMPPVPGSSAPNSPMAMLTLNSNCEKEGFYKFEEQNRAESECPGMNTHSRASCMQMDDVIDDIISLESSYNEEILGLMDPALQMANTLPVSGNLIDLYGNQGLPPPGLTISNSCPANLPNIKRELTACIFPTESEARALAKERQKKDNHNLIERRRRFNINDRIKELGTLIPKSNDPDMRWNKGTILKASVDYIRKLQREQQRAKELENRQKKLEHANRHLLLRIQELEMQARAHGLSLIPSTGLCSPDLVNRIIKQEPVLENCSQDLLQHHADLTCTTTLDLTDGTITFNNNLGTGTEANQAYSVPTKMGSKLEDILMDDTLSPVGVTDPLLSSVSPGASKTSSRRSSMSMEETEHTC
Hits are given with their value; i = inactive.

SMILES | GPR151 activ | FBW7 act | TEAD-YAP inh | MITF primary
CC(=O)c1ccc2c(c1)nc(C)n2-c1ccccc1 | i | i | i | i
CCOC(=O)C1C(c2cccc(OC)c2OC)NC(=O)NC1(O)C(F)(F)F (stereo unspecified) | i | i | i | i
N#CC1=C(N)Oc2c(ccc3ccccc23)C1c1cccc([N+](=O)[O-])c1 (stereo unspecified) | i | i | 66.0 | i
Cc1nc2cc(-c3ccccc3)nn2c(N)c1-c1ccccc1 | i | i | 36.6 | i
Cc1cc(C(=O)CN2C(=O)C(=O)N(Cc3ccccc3)C2=O)c(C)n1C1CC1 | i | i | i | i
Cc1ncn(-c2ccc(Nc3ncc4cccc(-c5cccc(N6CCOCC6)c5)c4n3)cc2)n1 | i | i | 39 | i
O=C(Nc1ccccc1)N1CCN(c2nc3ccc(Br)cc3s2)CC1 | i | i | i | i
CCOc1ccc(NC(=O)c2cc(OC)nc3ccccc23)cc1 | i | i | 52 | i
c1cc(-c2noc(C3CCNCC3)n2)ccn1 | i | i | i | i
COc1ccc2nc(N3CCCCC3)sc2c1 | i | i | 61 | i
COc1ccccc1CNS(=O)(=O)c1ccc(Oc2ccc(S(=O)(=O)NCc3ccccc3OC)cc2)cc1 | i | i | 43.3 | i
CC[n+]1ccc(/C=C/c2ccc(OC)cc2OC)cc1 | i | i | 41.9 | i
COc1ccc(S(=O)(=O)Nc2cccc3c(C)c(C)[nH]c23)cc1 | i | i | 44 | i
COc1ccc(C2=NN(C(=O)c3cc(OC)c(OC)c(OC)c3)C(c3ccccc3OC)C2)cc1OC (stereo unspecified) | i | i | 35 | i
O=C(Nc1ccncc1)c1cccs1 | i | i | i | i
CN1CCN(c2ccc(-c3nc(NC4CC4)c4ncn(-c5ccsc5)c4n3)cc2)CC1 | i | i | 49 | i
COc1cnc(-c2ccccn2)nc1-c1ccccc1 | i | i | 40 | i
CC(C)n1cnc2c(NCc3cccnc3)nc(NC3CCN(Cc4ccccc4)CC3)nc21 | i | i | i | i
O=C(Nc1ncc(Cc2ccc(F)cc2)s1)c1ccc(Br)cc1 | i | i | 38 | i
O=C(Cn1cncn1)N/N=C/c1ccccc1Cl | i | i | i | i
COc1cc(/C=C2/SC(=Nc3ccccc3Cl)NC2=O)ccc1OCc1ccc(Cl)cc1 | i | i | i | i
COc1ccc(OC)c(/C=C2\SC(=Nc3ccc(O)cc3)NC2=O)c1 | i | i | 54 | i
Nc1cccc2c1C(=O)N(c1ccc3ccccc3c1)C2=O | i | 2.4 | i | i
Cc1ccc2oc3nn(-c4ccccc4)c(=O)c-3cc2c1 | i | i | 53 | i
Cc1occc1C(=O)N/N=C/c1c(O)ccc2ccccc12 | i | i | 47 | i
SMILES | GPR151 activ | FBW7 act | TEAD-YAP inh | MITF primary
Cc1ccc(NC(=O)c2sc3ncnc(N4CCN(c5ccccc5F)CC4)c3c2C)c(Br)c1 | i | 2.0 | i | i
COc1ccccc1-n1c(=S)sc2c(=O)n(-c3ccccc3)c(SCc3ccccc3F)nc21 | i | i | i | i
O=C(Nc1ccc(Cl)cc1)c1cnc2ccccn12 | i | i | i | i
CC(C)n1cnc2c(NC3CCN(Cc4ccccc4)CC3)nc(Nc3ccncc3)nc21 | i | i | 69 | i
O=C(Nc1ccc(N2CCCCC2)cc1)c1ncn[nH]1 | i | i | 82 | i
Cc1ccc2nc(C)c(C(=O)N3CC(C)CC(C)C3)n2c1 (stereo unspecified) | i | 2.1 | i | i
CCN(CC)c1nc(NCCc2ccc(O)cc2)nc(N2CCN(c3ccccn3)CC2)n1 | i | i | i | i
N#CC1=C(N)Oc2ccc3ccccc3c2C1c1ccccc1F (stereo unspecified) | i | i | 52 | i
CN1c2ccccc2N(C)C1c1cccc(O)c1 | i | i | i | i
CC(C)NC(=O)c1cn(C)c(=O)c2ccccc12 | i | i | i | i
CC1CCN(C(=O)c2cccc3c2-c2ccccc2/C3=N\NC(N)=O)CC1 | i | i | i | i
Fc1ccc(-c2cnc3ccc4ccncc4c3c2)cc1 | i | i | i | i
Nc1nc2c(nc(N3CCOCC3)n2C2OC(CO)C(O)C2O)c(=O)[nH]1 (stereo unspecified) | i | 2.3 | i | i
c1ccc(OCCNc2nc(Nc3ccccn3)nc3c2ncn3-c2ccsc2)cc1 | i | i | i | i
CCC1CCCCN1C(=O)c1cc(COc2ccc3ncccc3c2)on1 (stereo unspecified) | i | i | 49 | i
C=CCc1cccc(/C=N/NC(=O)C[n+]2ccccc2)c1O | i | i | 60.4 | i
Cc1cccc(C(=O)N2CCCC(C(=O)Nc3cccc(-c4ccc(F)cc4)c3)C2)n1 (stereo unspecified) | i | i | i | i
CC1C(c2ccc3ccccc3n2)=CNc2ccccc21 (stereo unspecified) | i | i | 41.1 | i
COc1ccc2[nH]c(=O)c(CN(Cc3cccnc3)C(=O)Nc3ccc(F)cc3)cc2c1 | i | i | 46 | i
CCn1c(/C=C2/C(=O)Nc3ccccc32)nc2ccccc2c1=O | i | i | i | i
CCCCc1nnc(NC(=O)COc2ccccc2OCC)s1 | i | i | i | i
FC(F)(F)c1cccc(Nc2nc3nonc3nc2Nc2ccc(Cl)cc2)c1 | i | i | 81.5 | i
COc1cc(Nc2nccn3c(-c4ccsc4)cnc23)cc(OC)c1OC | i | i | 55 | i
NC(=O)c1cccn1Cc1cccc(Cl)c1 | i | i | i | i
COc1ccc2ccccc2c1/C=C1\SC(=S)NC1=O | i | i | i | i
SMILES | GPR151 activ | FBW7 act | TEAD-YAP inh | MITF primary
CCOc1cc2oc(=O)cc(CC)c2cc1Cl | i | i | i | i
CCCCCCC1CCC(c2noc(-c3ccc(C(C)(C)C)cc3)n2)CC1 (stereo unspecified) | i | i | i | i
O=C(Cc1cc(=O)[nH]c(=O)[nH]1)N1CCCCC1 | i | i | i | i
COCCNCCCOc1c(C)cccc1C(C)(C)C | i | i | i | i
COC(=O)c1ccc2c(=O)n(Cc3ccc4c(c3)OCO4)c(SCc3cccc([N+](=O)[O-])c3)nc2c1 | i | i | i | i
CC1=CC2=NC(=O)/C(=C\c3cc(C)n(-c4cccc(Cl)c4)c3C)C(=N)N2O1 | i | i | i | i
COc1ccc(CNC(=O)c2cnn3c2NC(c2ccc(OC)cc2)CC3C(F)(F)F)cc1 (stereo unspecified) | i | i | i | i
Cc1c(C(=O)OCCOC(C)C)[nH]c2c1C(=O)CC(c1cccs1)C2 (stereo unspecified) | i | i | 50.5 | i
O=C1c2cccc([N+](=O)[O-])c2C(=O)N1c1ccc(Oc2ccc3ccccc3c2)cc1 | i | i | i | i
